# Laboratory results as given in the supplement of paper PMC6555819.
# How the values were obtained:
# Test in all cases: PBM binding z-score (relative to random genomic background probes); higher = stronger binding; sequences stand for … in GC…GCGATTGACAGCGTAGAATGAAGG
# [1] = test system: RARb homodimer (NR concentration 270 nM)
# Outline: (§1)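 Ligand-free nuclear receptor dimers were bound for 1 h to custom Agilent 4×180K protein-binding microarrays. Detection used antibodies against each partner (one per run). Binding z-scores rest on regression-normalized fluorescence, with random background probes as the reference.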
# [2] = test system: RARg:RXRa (NR concentration 270 nM, RXRa partner concentration 90 nM)
# Outline: as §1
# [3] = test system: RARg homodimer (NR concentration 270 nM)
# Outline: as §1
# [4] = test system: RXRa DBDmut IVT, anti-RXR (DBD mutation: RXRa K156A/R161A, NR concentration 90 nM)
# Outline: as §1
# [5] = test system: RXRa homodimer (NR concentration 180 nM)
# Outline: as §1
# [6] = test system: THRa:RXRa (NR concentration 90 nM, RXRa partner concentration 90 nM)
# Outline: as §1
# [7] = test system: THRa homodimer (NR concentration 90 nM)
# Outline: as §1
# [8] = test system: VDR homodimer (NR concentration 270 nM)
# Outline: as §1
Sequence,PBM binding z-score [1],PBM binding z-score [2],PBM binding z-score [3],PBM binding z-score [4],PBM binding z-score [5],PBM binding z-score [6],PBM binding z-score [7],PBM binding z-score [8]
CCTCGGAGCACAACAGGAGGTCAGAGCTGCCAGA,2.86,1.9,1.65,-0.138,1.74,1.91,0.301,0.485
CCGACTGGGCCAAAGGTCATTGATTCCAATGCTC,4.58,5.54,4.4,1.57,5.7,3.21,0.644,2.4
TCTTGTAGAGCAATAGAGGTTAAGAAAGTGCGCT,0.76,0.413,0.158,-0.107,0.858,1.76,-1.07,-0.332
CCTTACGGGACAAGGTTATAGCACGGGTGGTACG,1.07,1.07,0.894,-0.464,1.35,1.08,0.341,0.555
TCTATTAGTTCAAGGGCAACCGACGAGTCCGTTT,2.81,2.08,2.62,2.6,1.58,1.92,1.36,3.41
AGAGCGAGGGCACGCTGAGTTGATAGCAGAGTAG,1,1.76,1.96,1.28,1.06,1.51,-0.183,1.48
CGAACTAGGTCATCCAGGACAGAGAATACATTGA,2.81,4.02,4.59,2.33,3.1,3.49,1.8,1.64
CCTACTGGGCTATCAGGTCATTGATATCAACGTT,2.18,1.56,1.35,0.092,0.965,3.1,2.44,1.01
CCTAGTTGGTCAAGGTCGCACACGCTATAGGTAC,2.39,1.87,2.27,0.634,1.83,2.64,1.75,2.3
GCATATAAGTAATACAAGGTGAAAGTCCGATTGT,0.816,0.308,0.389,0.717,0.568,2.96,0.985,-0.188
AGAACGAGGGCACGCTGATTTGATAGCAGAGTAG,1.14,1.65,1.92,1.63,1.38,1.65,-0.138,0.667
CGTCCATGGTCAATGCTAGGTCAGTGAAAGCATT,2.59,2.58,1.9,0.0994,0.519,1.9,0.665,-0.0955
CAAACTAGGTCACCGGAAGGCCAAAGTCCGCATG,3.78,5.9,5.62,1.55,3.59,3.53,1.43,0.943
GCGACTGGGGCAAATCAGGTTACCATAAGGTTGG,1.4,0.714,0.619,-0.00232,0.576,4.22,0.742,-0.198
GCTAGTTGGTCAGTAAAAGGTCACACGCCGGTCG,5.37,5.72,5.2,0.626,5.46,3.72,1.66,1.85
TCTATTAGTTGATGGGCAACCGACGAGTCCGTTT,-0.181,-0.125,-0.0889,1.49,0.101,-0.425,0.00181,0.831
CCTATTAGTTGACCATCAGGGCAACCGAAGCTCG,1.35,0.553,0.807,0.518,0.205,1.19,0.957,0.592
CCGAGTAGGTTATGGGGCATTAAGGCAACGGTGA,1.08,0.561,0.543,-0.314,0.65,0.981,0.598,0.0646
CCGAGTAGGTTATGGGGCATTCGGGCAACGGTGA,1.46,0.533,0.653,-0.483,0.797,0.415,0.172,-0.175

Sequence,PBM binding z-score [1],PBM binding z-score [2],PBM binding z-score [3],PBM binding z-score [4],PBM binding z-score [5],PBM binding z-score [6],PBM binding z-score [7],PBM binding z-score [8]
GTTTGTAGATCAAGGTTAAGAAAGACTAAGCTAA,0.79,0.774,0.839,0.638,0.913,1.44,0.453,0.645
GCTTTTAGATCAAGGTTAAGAAAGACTAAGCTAA,0.302,0.483,0.485,0.874,0.844,1.37,0.0946,-0.0628
ACCTCTAGGTAAGACTCAGTTCAGTGAAGAACGC,0.0203,-0.0549,-0.0332,0.371,-0.0186,0.243,0.088,0.678
TCAAATAGGTAAAAGGTGAAAGTCGGTGTGGTAA,2.05,1.86,1.07,2.15,3.26,1.77,0.3,0.497
CGAACTAGGTCATCCAGGACACTGAATACATTGA,3.19,4.13,4.86,2.38,3.13,4.19,3,3.09
ACAGACAGGTGAGTGAAGTTAACTCAGCTGGACG,-0.414,-0.0567,0.156,-0.397,0.359,-0.189,-1.01,-0.612
CCTATTAGTTGACCATAAGGGCAACCGCAGCTCG,2.18,1.05,1.07,0.58,0.711,1.83,1.49,0.923
TATCCTAGGTCATTGGGCCAGTATAGTACGCATC,3.29,4.22,4.55,2.33,3.37,3.25,1.52,1.65
ATCTCTAGGTAAGACTCAGTTCCGTGAAGAACGC,0.119,-0.049,-0.0446,0.432,-0.116,0.287,0.766,0.435
CGTCCAAGGTCAAAAGTCAGTGAAGAGATGACGG,3.25,5.69,5.8,3.57,6.1,3.41,1.3,1.86
CTCGAAAGTTCGTGCTCAGGTGAGTATACCAAAC,1.55,2.29,1.52,2.83,1.01,2.86,0.851,1.88
CGTCAAAGTTCAAGGTGACGTAACAGAAAGCAGC,4.19,5.57,6.39,4.67,4.63,3.25,1.36,3.17
TGTCAAAGTTCAGAGGTAACGTAAGTATCCACAC,3.02,4.64,4.84,3.01,4.22,2.53,0.262,2.11
ATCTCTAGGTAACAAGTTCAGTGGAAGAGAGGAC,1.89,1.22,1.25,1.13,0.888,1.56,1.13,2.02
GGAACGAGAGCAAAGTTGATAGCATCTGTCGACG,-0.806,-0.113,-0.0315,-0.36,0.334,-0.711,-1.35,-0.396
TCTCGGAGCACACGAAGGTCAGAGCTTTCCAGAG,2.66,2.84,1.83,-0.242,1.7,1.35,-0.853,-0.73
ACTCGGAGGAGAAAGGTCAGAGCTACGCCAGTGA,4.21,4.22,4.04,0.158,4,2.36,-0.0607,0.437
TCTCGGCGGACACGAAAGGTCAGAGCTCGACATC,4.12,4.12,4.06,0.462,3.66,2.55,0.2,0.543
CAAACTAGGTCATAGAGGTCAAAGTCCGTGCGTA,5.51,6.95,7.46,3.57,7.64,4.64,2.63,7.04

Sequence,PBM binding z-score [1],PBM binding z-score [2],PBM binding z-score [3],PBM binding z-score [4],PBM binding z-score [5],PBM binding z-score [6],PBM binding z-score [7],PBM binding z-score [8]
ATATGTAGGTTAAGGATCATTCAGGTTGGTTCGC,0.849,0.99,0.991,0.797,1.42,1.42,0.728,1.16
CCAACTAGGTCAAAGGTCAAAGTCGAGCCAACCA,5.33,9.03,7.43,3.14,10.2,4.82,1.79,3.47
CCTAGTTGGTCAGGGTCACACACGCTATAGGTAC,3.88,4.11,3.38,1.6,4.93,3.63,2.49,2.69
CCTACTGGGCCAAAGGTCGTTGATTCCAATGCTC,2.03,2.66,1.07,0.474,2.82,1.5,0.0932,0.435
AATAGAGGGTCACTAGGCCAGAGTAGGTACGAAT,3.01,4.11,4.52,1.93,4.2,1.99,0.353,1.1
TCTCGGAGGACATGAAGGTCAGAGCTTTCCAGAG,3.3,2.47,2.57,0.811,1.44,2.28,0.338,1.2
CAAACTAGCTCAAGGTCAAAGTCGGTTTGTGCCA,4.04,4.12,3.84,2.23,4.51,3.95,3.59,3.7
TCAGCTAGGTCAGTTGGTCAGCTAACGAGCTGCC,2.61,2.79,3.45,0.986,0.749,0.928,-0.339,-0.91
TGAATGGGGTTAAAGATCAGGGAACGTGGCGTCG,1.49,3.19,1.53,1.95,6,2.88,1.23,1.58
CCTTACGGGTCCAGGTTATAGCACGGGTGGTACG,0.293,-0.0416,0.158,-0.824,0.106,0.171,0.291,0.862
ATCGAAAGTTCGAAGGTGAGTATACCCACCCGAA,0.995,1.82,1.51,1.94,2,0.601,-0.388,1.07
CGAACTAGGTTAGAACAGGACAGTGAAGGATGAT,0.456,0.384,0.607,0.0179,0.171,1.92,-0.166,-0.137
CCGACTGGGGCAGAAAGGTTACCTTACCATCCGG,1.97,1.25,0.987,-0.233,1.28,1.39,0.772,-0.247
TCATATAGGTAAACAGGTAAAAGTCCGTAAGTTA,0.493,0.41,0.406,1.53,0.676,0.697,0.445,0.448
ACAGACATGTGAGTGAAGGTAACTCAGCTGGACG,-0.584,0.0591,0.117,-0.191,0.317,-0.00314,-0.488,-0.512
CCGACTGGGCCAAAAAGGTCATTGATGCCGATAA,4.22,4.39,3.5,0.66,4.52,3.14,0.199,2.14
CATACAGGGTCAGCTAGGCGAGAGTAGGGACGGC,3.12,4.39,4.53,1.72,4.02,3.05,1.01,0.943
AGAATGAGGTTCTTAAGATCAGGGAATTGCGGTC,-0.377,-0.106,-0.186,0.301,-0.00148,0.365,0.000852,-0.0897
CAAACTAGTTCAAGGTCAAAGTCGGTTTGTGCCA,4.53,4.97,4.53,3.32,4.79,4.05,4.02,4.9
